± gives the standard deviation of the averaged measurements.

Assay [1] relates to DLD1. Kind of assay: cell viability (CellTiter-Glo) relative to plate median (fraction of plate median); higher = more viable cells. The following applies: 5 µM; treatment time 24 h; reporter: 7TFP. The method in brief: (§1)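 Colorectal cancer lines with stably integrated lentiviral TCF/Wnt firefly luciferase reporters received library compounds at a final 5 µM, 24 h after seeding into 384-well plates, for a 24 h exposure. Reported figures are plate-median-normalised firefly luciferase or CellTiterGlo luminescence per well. They average two independent replicates.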
A general note: Cellular ATP, detected with luciferase, serves as a proxy for viable cell number.

In assay [2] the test system is HCT116. Described as above. The following applies: 5 µM; treatment time 24 h; reporter: TCF4/Wnt. The method in brief: as §1
Assay [3] relates to SW480. The description is as above. As to conditions: 5 µM; treatment time 24 h; reporter: 7TFP. A digest of the protocol: as §1
The test system of assay [4] is DLD1. Description: TCF/Wnt firefly luciferase reporter signal relative to plate median (fraction of plate median); higher = higher Wnt reporter signal. The following applies: 5 µM; treatment time 24 h; reporter: 7TFP. The method in brief:
as §1
(Reporter assays use an easily measured gene product as a stand-in for the process of interest.)

Assay [5] relates to SW480. The description is as above. As to conditions: 5 µM; treatment time 24 h; reporter: 7TFP. A digest of the protocol:
as §1

The test system of assay [6] is DLD1. Kind of assay: cell viability (CellTiter-Glo) relative to plate median (fraction of plate median); higher = more viable cells. As to conditions: 10 µM, treatment time 24 h. The method in brief:
(§2)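 Colorectal cancer cell lines stably transduced with lentiviral TCF/Wnt firefly luciferase reporters (7TFP or TCF4/Wnt) were seeded in 384-well plates. 24 h later they received kinase inhibitor library compounds at a final 10 µM for 24 h. Parallel plates were read for firefly luciferase or CellTiterGlo luminescence on a Tecan F500 reader. Each well's signal was normalised to the plate median (webcellHTS2, additive, no log transformation), and the mean of two independent replicates is reported.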

Assay [7] relates to HCT116. Described as above. As to conditions: 10 µM; treatment time 24 h; reporter: TCF4/Wnt. A digest of the protocol: as §2
Assay [8] concerns SW480. The description is as above. The following applies: 10 µM; treatment time 24 h; reporter: 7TFP. A digest of the protocol:
as §2

Assay [9] has as its system DLD1. Kind of assay: TCF/Wnt firefly luciferase reporter signal relative to plate median (fraction of plate median); higher = higher Wnt reporter signal. As to conditions: 10 µM, treatment time 24 h. A digest of the protocol:
as §2

Assay [10] concerns HCT116. Described as above. As to conditions: 10 µM; treatment time 24 h; reporter: TCF4/Wnt. The method in brief: as §2
In assay [11] the test system is SW480. Described as above. The following applies: 10 µM; treatment time 24 h; reporter: 7TFP. A digest of the protocol:
as §2

As to `COP(=S)(OC)SCn1nnc2ccccc2c1=O`, the cell viability with DLD1 [1] amounted to 0.983 ± 0.02; with HCT116 [2], 0.939 ± 0.049; in the assay on SW480 [3], 0.955 ± 0.0071. For the same compound, the “TCF/Wnt firefly luciferase reporter signal” value with DLD1 [4] stood at 0.991 ± 0.13; in the assay with SW480 [5], 0.903 ± 0.14.

In the case of `c1cc2c(cc1[C@H]1OC[C@H]3[C@@H]1CO[C@H]3c1ccc3c(c1)OCO3)OCO2`, the cell viability in the assay on DLD1 [1] turned out to be 1.03 ± 0.014; in the assay on HCT116 [2] it was 1.03 ± 0.13; in the assay on SW480 [3], 0.952 ± 0.068. The results for the “TCF/Wnt firefly luciferase reporter signal” value with DLD1 [4] and with SW480 [5] were 1.09 ± 0.064 and 0.932 ± 0.21, respectively.

With `CNC1CC(N)C(O)C(OC2OC(CO)C(O)C3OC4(OC(C(N)CO)C(O)C(O)C4O)OC23)C1O` (stereo not drawn), the cell viability in the assay with DLD1 [1] turned out to be 0.983 ± 0.039; in the assay with HCT116 [2] it was 0.98 ± 0.029; in the assay with SW480 [3] it was 0.985 ± 0.017. The “TCF/Wnt firefly luciferase reporter signal” value in the assay with DLD1 [4] was found to be 0.979 ± 0.073; in the assay on SW480 [5] it was 0.988 ± 0.011.

In the case of `CC(NC(C)(C)C)C(=O)c1cccc(Cl)c1` (stereo not drawn), the cell viability in the assay with DLD1 [1] was 1.02 ± 0.037; with HCT116 [2], 1.02 ± 0.021; with SW480 [3], 1.02 ± 0.021. Also, the “TCF/Wnt firefly luciferase reporter signal” value amounted to 1.11 ± 0.057 in the assay with DLD1 [4] and 1.02 ± 0.11 in the assay with SW480 [5].

For `NC(=O)c1cc([N+](=O)[O-])cc([N+](=O)[O-])c1`, the values for the cell viability with DLD1 [1], in the assay with HCT116 [2] and with SW480 [3] were 1.01 ± 0.015, 1.01 ± 0.093 and 0.98 ± 0.016, respectively. Further, the entries for the “TCF/Wnt firefly luciferase reporter signal” value with DLD1 [4] and with SW480 [5] were 1.06 ± 0.05 and 0.923 ± 0.14, respectively.

As to `Cc1ccc(-c2nc3ccc(C)cn3c2CC(=O)N(C)C)cc1`, the cell viability in the assay on DLD1 [1] was found to be 1.02 ± 0.035; in the assay with HCT116 [2], 1.09 ± 0.16; in the assay on SW480 [3], 0.955 ± 0.056. In addition, the “TCF/Wnt firefly luciferase reporter signal” value turned out to be 1.13 ± 0.085 in the assay on DLD1 [4] and 0.988 ± 0.06 in the assay on SW480 [5].

In the case of `COc1cccc(C=O)c1OC`, the cell viability was 1.01 ± 0.022 with DLD1 [1], 1.1 ± 0.15 in the assay on HCT116 [2] and 1 ± 0.043 in the assay with SW480 [3]. In addition, the “TCF/Wnt firefly luciferase reporter signal” value in the assay on DLD1 [4] came to 1.03 ± 0.073; with SW480 [5], 0.914 ± 0.088.

In the case of `CC(=O)Oc1ccc(/C=C/c2cc(OC(C)=O)cc(OC(C)=O)c2)cc1`, the results for the cell viability in the assay on DLD1 [1], in the assay on HCT116 [2] and with SW480 [3] were 1.05 ± 0.042, 1.02 ± 0.014 and 1.09 ± 0.021, respectively. For the same compound, the “TCF/Wnt firefly luciferase reporter signal” value with DLD1 [4] is 1.14 ± 0.26; in the assay with SW480 [5] it was 1.17 ± 0.078.

Consider `CN[C@@H](C)[C@@H](O)c1ccccc1`, for which the cell viability in the assay on DLD1 [1] came to 0.9265 ± 0.0021; in the assay with HCT116 [2], 1.02 ± 0.035; in the assay with SW480 [3] it was 0.978 ± 0.06. For the same compound, the “TCF/Wnt firefly luciferase reporter signal” value with DLD1 [4] came to 0.993 ± 0.067; in the assay on SW480 [5] it was 1.03 ± 0.064.

Consider `CC[C@@H](C(=O)[C@@H](C)[C@@H](O)[C@H](C)[C@@H]1O[C@@H]([C@@H](CC)C(=O)O)CC[C@@H]1C)[C@H]1O[C@]2(C=C[C@@H](O)[C@]3(CC[C@@](C)([C@H]4CC[C@](O)(CC)[C@H](C)O4)O3)O2)[C@H](C)C[C@@H]1C`, for which the figures for the cell viability with DLD1 [1], with HCT116 [2] and with SW480 [3] were 0.948 ± 0.14, 0.978 ± 0.073 and 1.07 ± 0.05, respectively. Further, the “TCF/Wnt firefly luciferase reporter signal” value is 0.783 ± 0.11 in the assay with DLD1 [4] and 0.897 ± 0.089 in the assay on SW480 [5].

Take `COC[C@H]1OC(=O)c2coc3c2[C@@]1(C)C1=C(C3=O)[C@@H]2CCC(=O)[C@@]2(C)C[C@H]1OC(C)=O` [Wortmannin]: the cell viability with DLD1 [6] (reporter: 7TFP) amounted to 0.844 ± 0.016; with DLD1 [6] (reporter: TCF4/Wnt), 0.8345 ± 0.0064; in the assay on HCT116 [7] it was 0.733 ± 0.091; with SW480 [8] it was 0.963 ± 0.035. Besides, the “TCF/Wnt firefly luciferase reporter signal” value in the assay on DLD1 [9] (reporter: 7TFP) came out at 0.662 ± 0.033; in the assay with DLD1 [9] (reporter: TCF4/Wnt) it was 0.821 ± 0.059; with HCT116 [10], 0.699 ± 0.021; in the assay on SW480 [11], 0.856 ± 0.54.

For `CC[C@@]1(O)C[C@H](O)c2c(cc3c(c2O)C(=O)c2c(O)ccc(O)c2C3=O)[C@H]1C(=O)OC`, the cell viability worked out at 1.02 ± 0.067 in the assay with DLD1 [1], 1.05 ± 0.035 in the assay on HCT116 [2] and 1.01 ± 0.03 in the assay with SW480 [3]. The “TCF/Wnt firefly luciferase reporter signal” value in the assay with DLD1 [4] amounted to 1.08 ± 0.021; in the assay on SW480 [5] it was 0.908 ± 0.12.

Turning to `c1cncc([C@@H]2CCCCN2)c1`, the values for the cell viability in the assay on DLD1 [1], in the assay with HCT116 [2] and with SW480 [3] were 0.993 ± 0.011, 0.952 ± 0.17 and 0.9635 ± 0.0078, respectively. In addition, the “TCF/Wnt firefly luciferase reporter signal” value with DLD1 [4] is 0.971 ± 0.11; in the assay with SW480 [5], 0.927 ± 0.044.

Source of the values: the supplement of paper PMC6522484.
